Screens: PubChem, National Center for Advancing Translational Sciences (NCATS)
The full list was thinned out, with hits kept by preference.
Cruzain inh Det – qHTS Assay for Promiscuous and Specific Inhibitors of Cruzain (with detergent); Cruzipain (Trypanosoma cruzi), P25779; purified cruzain, Z-FR-AMC fluorescence, 0.01% Triton; Potency, µM, inactives show max response, negative = inhibition, actives largely listed as inhibitors; hit rate 0.43% among 200,000; AID 1478, 2009;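 also: plate controls were neutral wells for no effect and buffer without enzyme for full effect; nearly all actives have a fitted effect of over 40% in size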
Target sequence (P25779 123-467 limits assumed): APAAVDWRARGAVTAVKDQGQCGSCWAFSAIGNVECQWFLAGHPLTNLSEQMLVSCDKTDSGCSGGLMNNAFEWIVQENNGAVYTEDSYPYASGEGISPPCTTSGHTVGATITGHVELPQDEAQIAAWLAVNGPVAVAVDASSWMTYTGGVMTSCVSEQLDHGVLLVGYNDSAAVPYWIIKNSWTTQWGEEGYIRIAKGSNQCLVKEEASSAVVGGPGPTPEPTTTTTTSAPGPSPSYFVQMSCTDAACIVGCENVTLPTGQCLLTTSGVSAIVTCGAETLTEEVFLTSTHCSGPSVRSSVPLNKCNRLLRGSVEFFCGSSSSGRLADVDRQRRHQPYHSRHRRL
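Z-FR-AMC hydrolysis (2 uM substrate) by cruzain (1.5 nM) monitored kinetically at ex 360/em 450 nm after 15 min room-temperature compound exposure; 0.01% Triton X-100, pH 5.5, 5 mM DTT.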
Cruzain noTriton – qHTS Assay for Promiscuous and Specific Inhibitors of Cruzain (without detergent); purified cruzain, Z-FR-AMC fluorescence, no detergent; Potency, µM, for inactives: max response, negative = inhibition, usual class: inhibitors; hit rate 2.3% among 200,000; AID 1476, 2009;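 also: plate controls were enzyme without inhibitor for no effect and buffer without enzyme for full effect; nearly all actives have a fitted effect of over 40% in size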
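Purified cruzain at 1.5 nM, pre-incubated 15 min with compound at room temperature in 100 mM sodium acetate pH 5.5, 5 mM DTT, 0.00005% Triton X-100. Reaction started with 2 uM Z-FR-AMC; AMC fluorescence increase over 60 s gives rate.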
NS1 function inh – qHTS Assay for Inhibitors of Influenza NS1 Protein Function; Potency, µM (series often up to 46.1 µM), for inactives: at the highest dose activity, positive = more growth; hit rate 0.4% among 270,000; AID 2326, 2010; calls by dose curve; also: actives are rising curves; nearly all actives have a fitted effect of over 50% in size
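Read-out: OD600 growth recovery of NS1-expressing budding yeast. Cells grown overnight at 30C in -URA glucose medium, washed, resuspended and diluted 1:100 in 2% galactose assay medium, pH 6.0. Same strain lacking NS1 served as positive control.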
* = called active by the depositor; ? = inconclusive; nt = not tested or not shown; ! = not confirmed by another sample. Unless noted, calls follow the shape of the dose curve; as a rule, active = well fitted curve in the direction sought with a large enough effect; inconclusive = small, poorly fitted or top-dose-only effect, or another doubt; inactive = no such curve, though single readings can be large; an effect the other way counts as inactive or inconclusive. Potency is read from the fitted curve at half-maximal effect.

SMILES | Cruzain inh Det | Cruzain noTriton | NS1 function inh
Cc1ccc(S(=O)(=O)Nc2ccc(-c3nc4cc(NS(=O)(=O)c5ccc(C)cc5)ccc4o3)cc2)cc1 | 2% | 7.9µM* | 10%
O=C(Oc1cc(=O)oc2ccccc12)c1ccccc1 | nt | nt | 5%
CCOC(=O)c1c(-c2cccs2)csc1N | nt | nt | -4%
COc1cc(NC(=O)C(NS(=O)(=O)c2ccc3c(c2)CCCC(=O)N3)C(C)C)cc(OC)c1 (stereo not given) | 1% | ? | nt
COc1ccc(C)cc1NC(=O)C(OC(=O)CNC(=O)c1cc(C)cc(C)c1)c1ccccc1 (stereo not given) | 8.9µM* | 20µM* | -1%
O=C1N=C(N2CCOCC2)S/C1=C\c1ccc(-c2ccccc2Cl)o1 | -27% | 32µM* | 7%
Cc1cc(C)cc(N2C(=O)NC(=O)/C(=C\c3cccn3-c3ccccc3)C2=O)c1 | -3% | -5% | 7%
CC(=O)Nc1ccc(NC(=O)COC(=O)c2n[nH]c3ccccc23)cc1 | nt | nt | 5%
Cc1cc(NC(=O)c2ccc(F)cc2)ccc1-c1cc2ccccc2oc1=O | -2% | 5% | nt
O=C(COc1cccnc1[N+](=O)[O-])NCc1ccc2c(c1)OCO2 | nt | nt | -3%
N=c1c2c(n(Cc3ccc(Cl)cc3Cl)c3c1CCC3)CCCC2 | -1% | -10% | -4%
CCc1cc2c(=O)n(Cc3ccco3)c(SCC(=O)NCC3CCCO3)nc2s1 (stereo not given) | nt | nt | 9%
COc1ccc2c3c1O[C@H]1C(=O)CC[C@@]4(O)C(C2)N(CC2CC2)CCC314 (stereo not given in full) | -3% | 7% | -11%
COc1ccc(/C=N/NC(=O)c2nn(-c3ccccc3)c(=O)c3c(N)scc23)cc1 | -10% | 20µM* | 1%
O=C(NCc1cccc(F)c1)C1CCC(=O)N(CC2CCCCC2)C1 (stereo not given) | nt | nt | -5%
COc1cccc(NC(=O)COC(=O)C2C3CC4OC(=O)C2C4C3)c1 (stereo not given) | nt | nt | 4%
Cc1cccc(C(=O)Nc2nnc(COc3ccccc3)s2)c1 | nt | nt | -3%
Cc1c(C)n(Cc2ccc(F)cc2)c2ccc(C(=O)N3CCN(c4ccc(Cl)cc4)CC3)cc12 | 2% | 7.9µM* | nt
O=C(NN1C(=O)c2cc(Br)ccc2NC1c1cc(Br)cc(Br)c1O)c1ccncc1 (stereo not given) | -10% | 10µM* | 24%
Cc1ccccc1CS(=O)(=O)c1nnc([C@H](CC(C)C)NC(=O)OC(C)(C)C)o1 | 13µM* | 25µM* | -180%
COc1ccc(NC(=O)CSc2nc(O)cc(=O)n2C)cc1 | -25% | 16µM* | ?
CN(C)CCNC(=O)c1cc2c(=O)n(C)c3ccccc3c2n1C | 25µM* | ? | 5%
COc1ccc(-n2cc(C(=O)NCCc3ccc(C)cc3)c3ccccc3c2=O)cc1 | -5% | 25µM* | nt
O=C(NN1C(=O)c2cc(Br)ccc2NC1c1ccccc1Cl)c1ccncc1 (stereo not given) | 1% | -8% | 6%
COc1cc(OC)c(/C=N/NC(N)=S)cc1Br | 0.18µM* | 0.25µM* | 18%
SMILES | Cruzain inh Det | Cruzain noTriton | NS1 function inh
O=C(/C=C/c1ccco1)NC(=S)Nc1ccc(O)c(-c2nc3ccccc3s2)c1 | 0% | 7.9µM* | 18%
CC(C)n1cc(/C=N\NC(=O)c2cc3c(ccc4ccccc43)o2)c2ccccc21 | -19% | 5µM* | 13%
Cc1cccc(NC(=S)NC(=O)c2cc(-c3ccccc3)nc3ccccc23)c1 | 8% | 20µM* | 18%
NNC(=O)CNC(c1ccccc1)c1cc(Br)ccc1NC(=O)c1ccccc1Br (stereo not given) | -8% | -22% | ?
NS(=O)(=O)c1ccc(NC(=O)COC(=O)c2cn(-c3ccccc3)nc2-c2ccccc2)cc1 | nt | nt | 2%
CC1CN(C(=O)COC(=O)c2cc(=O)c3ccccc3o2)CC(C)O1 (stereo not given) | nt | nt | -3%
CC(C)c1ccc2c(c1)NC(c1ccncc1)=NC(c1cccs1)=N2 | -9% | 2% | nt
CC(=O)c1ccc(NS(=O)(=O)c2ccc(C)cc2)cc1 | 1% | 6% | -2%
Cc1ccccc1C(=O)Nc1nnc(S(=O)(=O)N2c3ccccc3CC2C)s1 (stereo not given) | -1% | 4% | nt
COc1ccc(C(=O)Nc2ccc(-c3cc4ccccc4oc3=O)c(C)c2)cc1Br | -20% | 25µM* | nt
C=CCn1c(=O)c2ccccc2n2c(SCc3nc(N)nc(Nc4ccccc4C)n3)nnc12 | 5% | -13% | ?
CC(=O)Nc1cn(C(C)=O)c(C)n1 | -2% | -2% | 3%
COc1ccc(NC(=O)CN(c2ccc(OC)cc2)S(=O)(=O)c2ccc(OC)c(OC)c2)cc1 | nt | nt | 9%
N#Cc1ccc(NC(=O)Cn2cnc(S(=O)(=O)N3CCOCC3)c2)cc1 | nt | nt | -8%
Cc1cc(Oc2ccc(Br)cc2)nc(SCC(=O)c2ccccc2)n1 | -6% | -2% | 3%
CC(C)NC(=O)Cn1cnc2c(cnn2-c2ccc(F)cc2)c1=O | nt | nt | 3%
Cc1ccc(NS(=O)(=O)c2cc(C(=O)Nc3cccc([N+](=O)[O-])c3)ccc2C)cc1 | -6% | 11% | ?
O=C(/C=C1\SC(=O)N(CC(=O)Nc2ccc(F)cc2)C1=O)Nc1ccc(Cl)cc1 | -1% | 25µM* | 5%
Cc1ccc(S(=O)(=O)c2cn(CC(=O)Nc3cccc(Cl)c3)c3ccccc3c2=O)cc1 | -2% | 32µM* | nt
COC(=O)C1=NNC2C(=O)N(C3CCCCC3)C(=O)C12 (stereo not given) | nt | nt | 4%
CCOc1ccc(CNC(=O)Cn2nc(N3CCN(c4ccccc4)CC3)ccc2=O)cc1 | -1% | ? | nt
CCCn1c(Nc2nc3ccccc3n2C)nc2ccccc21 | 0% | 20µM* | -189%
O=[N+]([O-])c1cccc(S(=O)(=O)NCC2CCCO2)c1 (stereo not given) | -1% | -10% | -7%
Cc1cccc(CSC2=NCCN2C(=O)c2ccc(Br)o2)c1 | -4% | 0% | -75%
Cc1ccc(/C=N/NC(=O)c2csc3c2CCCC3)cc1 | -5% | 7% | -12%
SMILES | Cruzain inh Det | Cruzain noTriton | NS1 function inh
CCOC(=O)c1cc(-c2ccccc2)n(-c2cccc(C(=O)Nc3ccc(F)c(F)c3)c2)c1C | 1% | 20µM* | nt
Cc1ccc(OCC(=O)N(Cc2ccc(Cl)cc2)CC2CCCO2)cc1C (stereo not given) | -8% | 29% | nt
Nc1ccncc1 | 3.2µM*! | 3.5µM*! | 1%
COc1cccc(Nc2nc(-c3ccc(O)cc3)cs2)c1 | -9% | -7% | -102%
COc1ccc(-c2nc3ccccc3n2OC(C)C(=O)O)cc1 (stereo not given) | nt | nt | 4%
N#CCC(=O)N/N=C/c1ccc(OS(=O)(=O)c2ccccc2)cc1 | 3% | 1% | 14%
COCCCn1c(=O)c2sccc2n2c(CCCC(=O)NC3CCC(C)CC3)nnc12 (stereo not given) | 0% | -5% | nt
O=C(Nc1ccccc1C(=O)OCC(=O)N1CCc2ccccc2C1)c1ccco1 | -5% | 13µM* | -87%
CC(CNC(=O)C(C)(C)C)NC(=O)C(C)(C)C (stereo not given) | -3% | 5µM* | 10%
COc1ccc(S(=O)(=O)N(C)CC(=O)Nc2ccc3c(c2)OCO3)cc1 | -1% | -10% | 2%
O=C(Nc1cccc(Cl)c1)c1c(NC(=O)C(F)(F)F)sc2c1CCCC2 | 25µM* | ? | nt
CN(C)c1ccc(-c2cncnc2NCc2cccs2)cc1 | -3% | -9% | nt
CCOc1ccc(CCNC(=O)c2cnc3c(-c4ccccc4)c(C)nn3c2C)cc1OCC | 0% | 5% | nt
Cc1ccc(Cl)cc1Nc1sc(C(=O)c2ccc(F)cc2)c(N)c1S(C)(=O)=O | -12% | -27% | nt
